Cav32 inh – inhibitors of human Cav3.2 T-type calcium channel. AID 449739. B-score at 10 µM. Cav3.2-expressing cells, Fluo-4 calcium fluorescence FDSS; hits give low values. 100,000 tested, 4% active. O95180;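 active = single-dose well whose peak fluorescence ratio is a statistical outlier from its plate by either plate-standardised score or position-corrected B-score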
CYP2C19 inhib – blocks human cytochrome P450 2C19; inhibition, % at 5 µM; 96,000 tested, 21% active; CYP2C19 Supersomes, luciferin-H EGE luminescence, 30 min;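 active = CYP2C19 inhibition above a set limit at 5 µM in the primary screen, cut at about 50% in these data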
Target sequence (P33261 whole entry, looked up): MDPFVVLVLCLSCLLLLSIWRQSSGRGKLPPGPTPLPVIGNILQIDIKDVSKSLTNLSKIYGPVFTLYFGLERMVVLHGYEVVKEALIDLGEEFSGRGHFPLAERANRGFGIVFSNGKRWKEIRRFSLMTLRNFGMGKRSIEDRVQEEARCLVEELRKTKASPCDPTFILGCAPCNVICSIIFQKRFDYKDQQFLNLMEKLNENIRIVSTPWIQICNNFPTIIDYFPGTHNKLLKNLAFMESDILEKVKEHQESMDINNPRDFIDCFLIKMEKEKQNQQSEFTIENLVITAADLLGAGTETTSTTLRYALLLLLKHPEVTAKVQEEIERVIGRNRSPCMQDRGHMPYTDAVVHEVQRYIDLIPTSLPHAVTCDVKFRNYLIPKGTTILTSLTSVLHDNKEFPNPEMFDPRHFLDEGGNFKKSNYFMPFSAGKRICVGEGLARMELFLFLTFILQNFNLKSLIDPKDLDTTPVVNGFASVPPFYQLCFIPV
CYP2C9 act – increases human cytochrome P450 2C9 activity | P11712 | recombinant CYP2C9, luciferin-H conversion, luminescence; hits give high values; factor 1 = untreated enzyme, 0 = blocked | activation factor at 5 µM | 96,000 tested, 1.4% active | AID 1024;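 active = activation factor of 2 or more for CYP2C9 at a 5 µM dose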
CYP2C9 inh – human CYP2C9 inhibition; AID 777; P11712; 96,000 tested, 20% active; CYP2C9 Supersomes, luciferin-H conversion, luminescence; inhibition, % at 5 µM;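 active = blocking of liver enzyme CYP2C9 beyond about 50% at 5 µM, limit read from the data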
CYP2C19 activ – increases human CYP2C19 enzyme activity. activation factor at 5 µM. 96,000 tested, under 10 active. P33261. recombinant CYP2C19, luciferin-H EGE luminescence; hits give high values; 0 = fully inhibited enzyme, 1 = untreated enzyme;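 active = activation factor of at least 2 at 5 µM in the primary screen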
Each line names hits and unclear results; the compound was inactive in the other large screens. Rows were chosen to be rich in hits. Some 27% of all compounds tested hit in one or more screens of this group.

Clc1ccc(-c2nn3cnnc3s2)c(Cl)c1	CYP2C19 inhib 88.6
Cc1ccc(S(=O)(=O)N2CCC[C@H]2C(=O)OC(C)C(=O)Nc2ncc(Cl)cc2Cl)cc1 (stereo partly specified)	CYP2C19 inhib 71
Cc1ccc(S(=O)(=O)c2c(C)cc(C)nc2Oc2cccc(C(F)(F)F)c2)cc1	Cav32 inh -6.3, CYP2C19 inhib 59
Cc1c(C=O)c2ccccn2c1C(=O)c1ccccc1	CYP2C19 inhib 85, CYP2C9 inh 90
Nc1nc(CSc2nc3ccccc3[nH]2)cs1	CYP2C19 inhib 76
CCC(CC)C(=O)Nc1c2c(nn1-c1ccc(OC)cc1)CS(=O)C2 (stereo unspecified)	none
COc1ccc(N2C(=O)c3ccccc3NC23C(=O)N(C)c2ccccc23)cc1 (stereo unspecified)	none
Cc1oc(-c2ccccc2F)nc1CS(=O)(=O)CC(=O)N1CCc2ccccc21	Cav32 inh -4.7
Nc1cc(N)nc(SCc2cc(=O)oc3cc4c(cc23)CCC4)n1	CYP2C19 inhib 50
COc1ccc2oc(C)c(C(=O)Cn3ccnc3)c2c1	CYP2C19 inhib 90, CYP2C9 inh 73
CCc1nc(C)cn1S(=O)(=O)c1cc(C)c(OC)c(C)c1C	CYP2C19 inhib 62
COc1ccc(CN2C(=O)c3cccnc3C2Nc2cc(Cl)ccc2OC)cc1 (stereo unspecified)	CYP2C19 inhib 63
CC1CCN(C(=O)CCc2ccc(S(=O)(=O)NC(C)C)cc2)CC1	CYP2C19 inhib 53
Brc1ccc(-c2nn3c(-c4ccncc4)nnc3s2)o1	CYP2C19 inhib 68.8 (no result: Cav32 inh)
COCCCn1c(SCC(=O)NCc2ccco2)nc2sc3c(c2c1=O)CCC3	none
COCCCn1c(SCC(=O)OC2CCCCC2)nnc1-c1ccco1	CYP2C9 act 2.2
COc1cccc2cc(C(=O)N3CCc4ccccc4C3)c(=O)oc12	CYP2C9 act 2
CC(=O)c1cnc(Nc2nc(C)c3cccc(C)c3n2)nc1C	none (no result: Cav32 inh)
CCOC(=O)CC(=O)Nc1cc(Cl)ccc1O	none
O=C(CSc1nc2c([nH]c3ccccc32)c(=O)n1-c1cccc(Cl)c1)N1CCOCC1	none (no result: CYP2C19 inhib, CYP2C9 act, CYP2C9 inh, CYP2C19 activ)
CCOC(=O)CN(C#N)c1nc(C)cc(C)n1	none
COc1cccc(CNC(=O)C2CCCN(c3nn4c(=O)cc(C)nc4s3)C2)c1 (stereo unspecified)	none
CCC(c1nnnn1Cc1ccco1)N1CCC(C(N)=O)CC1 (stereo unspecified)	none
O=C(CNS(=O)(=O)c1ccccc1)NCc1ccccn1	none
CCOC(=O)c1c(C)oc2c1c1c(c3ccccc32)OCN(Cc2cccnc2)C1	CYP2C9 inh 54 (no result: Cav32 inh)
CCOC(=O)c1cnc(-n2cc(C)cn2)nc1Nc1ccccc1OCC	none
COc1ccc(C2Nc3ccccc3C(=O)N2Cc2ccccc2)cc1COc1ccccn1 (stereo unspecified)	CYP2C19 inhib 54, CYP2C9 inh 61
COCCNC(=O)CCSCc1ccccc1F	none
Cc1noc(C)c1S(=O)(=O)Nc1ccc(C(=O)N2CCN(c3cccc(Cl)c3)CC2)cc1	CYP2C9 inh 79
O=C(Nc1ccc(Cl)cc1C(=O)N1CCOCC1)c1ccco1	none
O=S(=O)(c1ccc2oc3ccc(S(=O)(=O)N4CCCCC4)cc3c2c1)N1CCCCC1	CYP2C9 inh 65.5
Nc1c(C(=O)NCc2ccc3c(c2)OCO3)c2nc3ccccc3nc2n1CCCN1CCOCC1	CYP2C19 inhib 69.4
CCOc1cc(-c2nn3cnnc3s2)cc(OCC)c1OCC	none
O=S(=O)(c1ccc(S(=O)(=O)N2CCCC2)cc1)N1CCCCCC1	none
CSCCC(C(=O)Nc1ccc2c(c1)OCO2)N1C(=O)c2ccccc2C1=O (stereo unspecified)	CYP2C9 inh 52
CCOC(=O)c1cccc(NC(=O)Cn2cnc3c2c(=O)n(C)c(=O)n3C)c1	CYP2C9 inh 72 (no result: Cav32 inh)
COc1cccc(-c2nnc(SCC(=O)N3CC(C)CC(C)C3)o2)c1 (stereo unspecified)	CYP2C19 inhib 65
CCOC(=O)c1sc(=S)sc1SCc1cccc(C(F)(F)F)c1	CYP2C19 inhib 53, CYP2C9 inh 97
Cc1ccc(Nc2nc(Nc3ccc(C)cc3)nc(SC3=NCCS3)n2)cc1	CYP2C9 inh 86 (no result: Cav32 inh)
CCc1ccc(NCCC(=O)c2ccc(Br)cc2)cc1	CYP2C19 inhib 86, CYP2C9 inh 50
C#CCOCCOCCOCCNc1nc(N2CCN(C(=O)[C@H](CCCCN)n3cc(C(N)CO)nn3)CC2)nc(N2CCN(C(=O)[C@H](CCCCN)n3cc(C(N)COC(=O)C(F)(F)F)nn3)CC2)n1 (stereo partly specified)	none (no result: CYP2C19 inhib, CYP2C9 act, CYP2C9 inh, CYP2C19 activ)
CC(C)CN(CC(C)C)c1nc(N)c(C#N)c(CC#N)c1C#N	CYP2C19 inhib 69, CYP2C9 inh 86
Cc1ccc(CNC(=O)CSc2nc3ccccc3c(=O)n2CCCO)cc1	CYP2C19 inhib 62, CYP2C9 inh 87
CCOC(=O)C1CCN(c2c(NCc3ccc(C(=O)NC4CCCC4)cc3)c(=O)c2=O)CC1	CYP2C9 inh 61
Cc1ccc(C(=O)C(OC(=O)CNS(=O)(=O)c2ccccc2)c2ccccc2)cc1 (stereo unspecified)	CYP2C9 inh 55
CCOC(=O)N1CCN(Cc2cc(=O)oc3ccc(Cl)cc23)CC1	CYP2C19 inhib 73, CYP2C9 inh 56
COC(=O)c1[nH]c2ccc(C)cc2c1NC(=O)Nc1ccc(OC)cc1	CYP2C19 inhib 54
Cc1ccccc1OCCCCCNCCO	none
COCCNC(=O)c1c(N)n(-c2cccc(C)c2)c2nc3ccccc3nc12	Cav32 inh -6.08
CN=Cc1c(NC)nc2c(C)cccn2c1=O	none
O=C(CSc1nnnn1-c1ccc(Cl)cc1)N1CCc2ccccc2C1	CYP2C19 inhib 74
Cc1ccc(Oc2ccccc2/C=C/C(=O)O)cc1	none
CCCOC(=O)C1=C(C)NC2=C(C(=O)CCC2)C1c1cccs1 (stereo unspecified)	CYP2C19 inhib 78.2, CYP2C9 inh 71.4
COC(=O)Nc1ccc(S(=O)(=O)Nc2cccc3ccccc23)cc1	none (no result: CYP2C19 inhib, CYP2C9 act, CYP2C9 inh, CYP2C19 activ)
COc1c(C(CC(C)C)OC(C)=O)ccc2c1C(=O)OCc1cc(C)cc(O)c1O2 (stereo unspecified)	Cav32 inh -3.8 (no result: CYP2C19 inhib, CYP2C9 act, CYP2C9 inh, CYP2C19 activ)
CCOC(=O)C(NC(=O)Cc1ccccc1)(Nc1cc(C)on1)C(F)(F)F (stereo unspecified)	none (no result: CYP2C19 inhib, CYP2C9 act, CYP2C9 inh, CYP2C19 activ)
CCOc1ccc(C=O)cc1CN1CCCCC1	none
CCn1c(SCC(=O)N2CCCc3ccccc32)nc2cccnc21	none
COc1cccc(C(C#N)N2N=C(C)CC2(C)C)c1O (stereo unspecified)	none (no result: CYP2C19 inhib, CYP2C19 activ)
N#Cc1c(-c2ccco2)nc(SCc2ccc(F)cc2)[nH]c1=O	Cav32 inh -4.5, CYP2C9 inh 63
Cc1ccccc1Cn1nc(C)c(NC(=O)c2cc3nc(-c4ccco4)cc(C(F)(F)F)n3n2)c1C	none
CC(=O)N(CC(C)(C)CC=C(C)C)c1ccccc1	CYP2C19 inhib 52
COc1cccc(OCCNc2cc(Cl)ccc2[N+](=O)[O-])c1	none
COC(=O)CSc1cc(C)nc2ccc(OC)cc12	none
Cc1nn(Cc2ccccc2)c2c1C(c1ccco1)C(C#N)=C(N)O2 (stereo unspecified)	none
O=C(CN1C(=O)c2ccccc2S1(=O)=O)Nc1ccc(S(=O)(=O)N2CCCC2)cc1	CYP2C9 inh 92
